Laboratory results: paper PMC5540273 (PLoS ONE, 2017)

Key:
Details in all cases: concentration: 1 μM, replicates: in singlicate; n = 1
[1] = tested on: PRP4
[2] = tested on: T1, PYK2
T1 construct: gene PTK2B

[3] = tested on: QSK
[4] = tested on: RAF1
[5] = tested on: RET
[6] = tested on: RIOK1
[7] = tested on: RIOK2
[8] = tested on: RIOK3
[9] = tested on: RIPK1
[10] = tested on: RIPK2
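Also: KINOMEscan kinase panel screen.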

SMILES	%Inh [1] [%]	%Inh [2] [%]	%Inh [3] [%]	%Inh [4] [%]	%Inh [5] [%]	%Inh [6] [%]	%Inh [7] [%]	%Inh [8] [%]	%Inh [9] [%]	%Inh [10] [%]
CNC(=O)c1ccc(C)c(-n2c(C)cc(OCc3ccc(F)cc3F)c(Br)c2=O)c1	0	0	0	0	0	0	0	0	0	0
Cc1ccc(NC(=O)c2ccc(Cl)cc2)cc1-c1ccc(C(=O)Nc2ccncc2)cc1 [GSK1398467]	46	18	0	35	0	32	0	8	0	12
COc1ccc(CSc2nnc(-c3ccc4nccn4c3)o2)cc1C(F)(F)F	4	0	11	4	23	15	32	17	5	0
CNCc1ccc2nc(NC(=O)c3ccc(C(C)(C)C)cc3)cn2c1	36	7	12	11	14	20	86	25	2	2
O=C(Nc1n[nH]c2nc(-c3cccs3)c(Br)cc12)C1CC1 [SB-735297]	8	16	8	0	0	7	11	0	8	95.4
CCCCc1nn2ncccc2c1-c1ccnc(NC2CC2)n1 [GW684374]	26	0	0	2	0	39	13	24	0	2
Cc1cccc2c(-c3ccncn3)c(-c3ccc(F)cc3)nn12 [GW515532]	10	0	0	0	0	34	0	5	1	11
Cc1ccc(NC(=O)Nc2ccc(Cl)cc2)cc1-c1ccc(C(=O)Nc2ccncc2)cc1 [GSK1398472]	21	15	1	87	6	31	0	31	0	12
CN1c2ccc(-c3ccc(C(N)=O)cc3)cc2-c2[nH]ncc2S1(=O)=O	12	0	14	11	1	33	0	29	0	0
COc1nccc(-c2c(-c3ccc(F)cc3)ncn2CCCN2CCOCC2)n1 [SB-282852]	24	0	0	11	0	46	0	10	0	0
CS(=O)(=O)CCNCc1nc(-c2ccc3ncnc(Nc4ccc5c(cnn5Cc5ccccc5)c4)c3c2)cs1.Cl.Cl [GW569716]	49	0	9	13	0	22	0	0	0	88
COc1cccc(NC(=O)Nc2ccc(C)c(-c3ccc(C(=O)Nc4ccncc4)cc3)c2)c1 [GSK1398474]	52	13	0	78	33	27	0	0	0	0
CS(=O)(=O)CCNCc1nc(-c2ccc3ncnc(Nc4ccc(OCc5ccccc5)c(Cl)c4)c3c2)cs1.Cl [GW582764]	51	1	0	13	0	0	0	0	0	68
Cl.Cl.Cl.N#Cc1ccc(CCNc2nccc(-c3cccc(CN4CCNCC4)c3)n2)cc1 [GSK2137462]	0	0	9	12	26	28	42	37	34	24
COC(=O)c1cccc(NC(=O)NC2CCN(c3ccnc(Nc4ccc(OC)cc4)n3)C2)c1 (stereo not drawn) [GSK1379746]	59	0	1	23	0	43	0	0	0	4
O=C(Nc1n[nH]c2nc(-c3ccco3)c(Br)cc12)C1CCN(Cc2ccccc2)C1.O=C(O)[C@H](O)[C@@H](O)C(=O)O (stereo not drawn) [SB-742034]	0	6	26	15	2	0	7	0	0	0
Cc1ccc(NC(=O)Nc2ccccc2F)cc1-c1ccc(C(=O)Nc2ccncc2)cc1 [GSK1398477]	2	0	20	70	21	44	11	6	15	6
CC(=O)c1c(C)c2cnc(Nc3ccn(C)n3)nc2n(C2CCCC2)c1=O	0	0	0	0	5	0	24	0	2	0
